From PubChem BioAssay
Records with an inconclusive call do not appear. The source made the active and inactive calls.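 The calls were made as follows, unless noted: active = normalized viability below 100% at a tested concentration; inactive = the rest.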

What was measured:
[1] = viability loss in pontine glioma line – cell-based, SU-DIPG-XVII, MIPE5.0, CellTiter-Glo, qHTS, dose response (AID 1347060; cut-off not given, nearly all actives have AC50 up to about 26 µM;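 as to AC50: cells exposed to compound for 48 hours before viability readout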); conditions: CellTiter-Glo ATP luminescence
[2] = viability loss in pontine glioma line – cell-based, SU-DIPG-IV, MIPE4.0, CellTiter-Glo, qHTS, dose response (AID 1347063; cut-off not given, nearly all actives have AC50 up to about 30 µM;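 also: compound exposure lasted 48 hours before the viability readout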); conditions: CellTiter-Glo ATP luminescence
[3] = viability loss in pontine glioma line – cell-based, SU-DIPG-XIII, MIPE5.0, CellTiter-Glo, qHTS, dose response (AID 1347064; cut-off not given, nearly all actives have AC50 up to about 23 µM;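 also: cells exposed to compound for 48 hours before the viability read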); conditions: CellTiter-Glo ATP luminescence
[4] = viability loss in pontine glioma line – cell-based, SU-DIPG-XXV, MIPE5.0, CellTiter-Glo, qHTS, dose response (AID 1347065; cut-off not given, nearly all actives have AC50 up to about 26 µM;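 also: cells exposed to compound for 48 hours before ATP readout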); conditions: CellTiter-Glo ATP luminescence
[5] = growth inhibition of DIPG cells – cell-based, MIPE4.0 library, CellTiter-Glo luminescence, qHTS (AID 1347066; cut-off not given, nearly all actives have AC50 up to about 30 µM;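 also: cells exposed to compound for 48 hours before readout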); conditions: SU-DIPG-VI viability, CellTiter-Glo ATP luminescence
[6] = JHH-DIPG-1 glioma cell viability, MIPE5.0 library, CellTiter-Glo luminescence, qHTS (AID 1347067; cut-off not given, nearly all actives have AC50 up to about 26 µM;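 also: cells exposed to compound for 48 hours before readout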); conditions: JHH-DIPG-1 glioma viability, CellTiter-Glo ATP luminescence
[7] = growth inhibition of DIPG cells – cell-based, MIPE5.0 library, qHTS (AID 1347068; cut-off not given, nearly all actives have IC50 up to about 30 µM;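 as to IC50: cells exposed to compound for 48 hours before viability readout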); conditions: SU-DIPG-XXV viability
[8] = viability loss with induced miR-34 in A549 – imaging, A549 dox-inducible miR-34, nuclei and caspase counts, primary screen (AID 1347080;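 active = compounds whose cell count with miR-34 switched on is under 0.7 times the count with it off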); conditions: A549 miR-34 inducible, Hoechst nuclei count, 48 h
[9] = MELAS cybrid and Rieske KO viability enhancers – cell-based, MELAS cybrids, Rieske KO mouse fibroblasts, CellTiter-Glo, primary screen (AID 1508586;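 active = mean z-score across replicates of 1.96 or higher in either the MELAS or the Rieske mutant cell line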;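 also: z relative to plate mean and SD of compound and empty wells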); conditions: low glucose
[10] = compounds altering HSF1 focus formation in cells – imaging, Selleck Cancer Library (AID 1347162; in the data active = plate-normalised HSF1 focus index below about 0.46); conditions: human cells, HSF1 nuclear foci imaging, at 10 µM; SSMD: measured here: HSF1 foci SSMD mean; cell count: measured here: cell number; plate-normalised HSF1 focus index: stronger effect = lower value
[11] = drug combination growth inhibition, ovarian cancer – cell-based, oncology-focused library, rucaparib conditional, profiling panel (AID 1508598); conditions: patient-derived ovarian cancer cells, CellTiter-Glo viability, 144 h, stronger effect = lower value
[12] = viability loss in pontine glioma line – cell-based, JHH-DIPG-1, MIPE4.0, CellTiter-Glo, qHTS, dose response (AID 1347062; cut-off not given, nearly all actives have AC50 up to about 27 µM;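 as to AC50: cells exposed to compound for two days before readout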); conditions: JHH-DIPG-1 viability, CellTiter-Glo ATP luminescence
[13] = stronger effect = lower value, cell number ratio, induced over uninduced
[14] = measured here: relative caspase fold change +Dox/-Dox
[15] = measured here: total cells with miR-34 induction, stronger effect = lower value
[16] = measured here: total cells without miR-34 induction
[17] = MELAS cybrid survival, CellTiter-Glo 48 h, stronger effect = higher value
[18] = Rieske KO mouse fibroblast survival, CellTiter-Glo 72 h
[19] = at 0.000305 µM, OCI-C5x cells, with rucaparib 10 µM, 100% = cells with rucaparib alone
[20] = at 0.000305 µM, OCI-C5x cells, without rucaparib
[21] = at 0.000305 µM, OCI-P5x cells, with rucaparib 20 µM, 100% = cells with rucaparib alone
[22] = at 0.000305 µM, OCI-P5x cells, without rucaparib
[23] = at 0.00122 µM, OCI-C5x cells, with rucaparib 10 µM, 100% = cells with rucaparib alone
[24] = at 0.00122 µM, OCI-C5x cells, without rucaparib
[25] = at 0.00122 µM, OCI-P5x cells, with rucaparib 20 µM, 100% = cells with rucaparib alone
[26] = at 0.00122 µM, OCI-P5x cells, without rucaparib
[27] = at 0.00488 µM, OCI-C5x cells, with rucaparib 10 µM, 100% = cells with rucaparib alone
[28] = at 0.00488 µM, OCI-C5x cells, without rucaparib
[29] = at 0.00488 µM, OCI-P5x cells, with rucaparib 20 µM, 100% = cells with rucaparib alone
[30] = at 0.00488 µM, OCI-P5x cells, without rucaparib
[31] = at 0.0195 µM, OCI-C5x cells, with rucaparib 10 µM, 100% = cells with rucaparib alone
[32] = at 0.0195 µM, OCI-C5x cells, without rucaparib
[33] = at 0.0195 µM, OCI-P5x cells, with rucaparib 20 µM, 100% = cells with rucaparib alone
[34] = at 0.0195 µM, OCI-P5x cells, without rucaparib
[35] = at 0.0781 µM, OCI-C5x cells, with rucaparib 10 µM, 100% = cells with rucaparib alone
[36] = at 0.0781 µM, OCI-C5x cells, without rucaparib
[37] = at 0.0781 µM, OCI-P5x cells, with rucaparib 20 µM, 100% = cells with rucaparib alone
[38] = at 0.0781 µM, OCI-P5x cells, without rucaparib
[39] = at 0.313 µM, OCI-C5x cells, with rucaparib 10 µM, 100% = cells with rucaparib alone
[40] = at 0.313 µM, OCI-C5x cells, without rucaparib
[41] = at 0.313 µM, OCI-P5x cells, with rucaparib 20 µM, 100% = cells with rucaparib alone
[42] = at 0.313 µM, OCI-P5x cells, without rucaparib
[43] = at 1.25 µM, OCI-C5x cells, with rucaparib 10 µM, 100% = cells with rucaparib alone
[44] = at 1.25 µM, OCI-C5x cells, without rucaparib
[45] = at 1.25 µM, OCI-P5x cells, with rucaparib 20 µM, 100% = cells with rucaparib alone
[46] = at 1.25 µM, OCI-P5x cells, without rucaparib
[47] = at 5 µM, OCI-C5x cells, with rucaparib 10 µM, 100% = cells with rucaparib alone
[48] = at 5 µM, OCI-C5x cells, without rucaparib
[49] = at 5 µM, OCI-P5x cells, with rucaparib 20 µM, 100% = cells with rucaparib alone
[50] = at 5 µM, OCI-P5x cells, without rucaparib

CN1N=C(N)c2cn([C@@H]3O[C@H](COP(=O)(O)O)[C@@H](O)[C@H]3O)c3ncnc1c23
active: AC50 [1] 0.417 µM | AC50 [2] 0.372 µM | AC50 [3] 1.66 µM | AC50 [4] 0.105 µM | AC50 [5] 0.132 µM

COc1cccc2cc(-c3nc(C4CCC(C(=O)O)CC4)n4ncnc(N)c34)[nH]c12 (stereo not drawn)
-0.621: z-score [9, 18]
0.637: fold change [8, 14]
active: AC50 [1] 5.9 µM | AC50 [2] 0.166 µM | AC50 [3] 3.72 µM | AC50 [4] 2.63 µM | AC50 [6] 1.18 µM | z-score [9, 17] 4.23
inactive: outcome [7] | fold change [8, 13] 0.965
3250: cell count [8, 15]
3360: cell count [8, 16]

O=C(Nc1ccccc1-c1cn2c(CN3CCNCC3)csc2n1)c1cnc2ccccc2n1
0.327: z-score [9, 18]
active: AC50 [1] 9.34 µM | AC50 [2] 8.33 µM | AC50 [3] 2.09 µM | AC50 [4] 3.32 µM | AC50 [5] 10.5 µM | AC50 [6] 3.72 µM | IC50 [7] 10.5 µM | viability [11, 45] 68.8% | viability [11, 46] 89.6% | viability [11, 47] 1.3% | viability [11, 48] 1.45% | viability [11, 49] 0.727% | viability [11, 50] 0.751%
0.998: fold change [8, 14]
6250: cell count [8, 15]
inactive: fold change [8, 13] 0.907 | plate-normalised HSF1 focus index [10] 0.795 | z-score [9, 17] -0.642 | viability [11, 19] 102% | viability [11, 20] 114% | viability [11, 21] 123% | viability [11, 22] 115% | viability [11, 23] 101% | viability [11, 24] 106% | viability [11, 25] 117% | viability [11, 26] 116% | viability [11, 27] 106% | viability [11, 28] 110% | viability [11, 29] 111% | viability [11, 30] 114% | viability [11, 31] 113% | viability [11, 32] 116% | viability [11, 33] 111% | viability [11, 34] 114% | viability [11, 35] 113% | viability [11, 36] 110% | viability [11, 37] 110% | viability [11, 38] 110% | viability [11, 39] 110% | viability [11, 40] 108% | viability [11, 41] 113% | viability [11, 42] 107% | viability [11, 43] 131% | viability [11, 44] 120%
6160: cell count [10]
6890: cell count [8, 16]
-4.31: SSMD [10]

Cc1cnc(NC(=O)Nc2cc(Br)c(C)cc2OC[C@@H]2CNCCO2)cn1
active: AC50 [1] 8.33 µM | AC50 [12] 1.18 µM | AC50 [4] 8.33 µM | AC50 [6] 20.9 µM | viability [11, 21] 65.9% | viability [11, 22] 19.8% | viability [11, 23] 84.2% | viability [11, 24] 88.9% | viability [11, 25] 47.7% | viability [11, 26] 17.5% | viability [11, 37] 92.1% | viability [11, 39] 96% | viability [11, 40] 98% | viability [11, 41] 73.6% | viability [11, 42] 94.9% | viability [11, 43] 60.4% | viability [11, 44] 71.2% | viability [11, 45] 43% | viability [11, 46] 85.9% | viability [11, 47] 3.26% | viability [11, 48] 46.4% | viability [11, 49] 0.466% | viability [11, 50] 7.42%
3.14: SSMD [10]
6470: cell count [10]
inactive: plate-normalised HSF1 focus index [10] 1.16 | viability [11, 19] 111% | viability [11, 20] 118% | viability [11, 27] 103% | viability [11, 28] 121% | viability [11, 29] 114% | viability [11, 30] 109% | viability [11, 31] 109% | viability [11, 32] 113% | viability [11, 33] 107% | viability [11, 34] 104% | viability [11, 35] 102% | viability [11, 36] 117% | viability [11, 38] 105%

COc1ccc(-c2ccc3c(N4CCOCC4)nc(N4C[C@@H](C)O[C@@H](C)C4)nc3n2)cc1CO
active: AC50 [1] 3.72 µM | AC50 [2] 0.332 µM | AC50 [3] 4.17 µM | AC50 [4] 1.05 µM | AC50 [6] 1.05 µM | viability [11, 41] 95.5% | viability [11, 45] 78.8% | viability [11, 46] 91.3% | viability [11, 49] 48% | viability [11, 50] 99.4%
inactive: outcome [5] | plate-normalised HSF1 focus index [10] 0.909 | viability [11, 19] 118% | viability [11, 20] 122% | viability [11, 21] 105% | viability [11, 22] 112% | viability [11, 23] 113% | viability [11, 24] 119% | viability [11, 25] 109% | viability [11, 26] 108% | viability [11, 27] 112% | viability [11, 28] 120% | viability [11, 29] 104% | viability [11, 30] 107% | viability [11, 31] 120% | viability [11, 32] 117% | viability [11, 33] 103% | viability [11, 34] 104% | viability [11, 35] 122% | viability [11, 36] 125% | viability [11, 37] 100% | viability [11, 38] 109% | viability [11, 39] 121% | viability [11, 40] 127% | viability [11, 42] 106% | viability [11, 43] 120% | viability [11, 44] 124% | viability [11, 47] 133% | viability [11, 48] 106%
-1.75: SSMD [10]
6570: cell count [10]

CCOc1cc(/C=C2/C(=O)N(c3ccccc3)N=C2C)cc(Cl)c1OCC(=O)OC
1.24: SSMD [10]
inactive: outcome [1] | outcome [12] | outcome [4] | outcome [6] | outcome [7] | plate-normalised HSF1 focus index [10] 1.07
6670: cell count [10]
